Data on 42 sequences can be found in publication PMC10726135, “HNF4α isoforms regulate the circadian balance between carbohydrate and lipid metabolism in the liver”.

The full ranking holds about 18,000 sequences; the median of “log2 normalized intensity” is about 0.36, and the highest 2% start at about 7.3. The sample holds the highest values, similar sequences and a random draw of the others, so the mix is not that of the screen.

For the experiment, the target named is T1, HNF4alpha8 (COS-7 nuclear extract) (Homo sapiens, UniProt P41235-5 1-452).
T1 sequence: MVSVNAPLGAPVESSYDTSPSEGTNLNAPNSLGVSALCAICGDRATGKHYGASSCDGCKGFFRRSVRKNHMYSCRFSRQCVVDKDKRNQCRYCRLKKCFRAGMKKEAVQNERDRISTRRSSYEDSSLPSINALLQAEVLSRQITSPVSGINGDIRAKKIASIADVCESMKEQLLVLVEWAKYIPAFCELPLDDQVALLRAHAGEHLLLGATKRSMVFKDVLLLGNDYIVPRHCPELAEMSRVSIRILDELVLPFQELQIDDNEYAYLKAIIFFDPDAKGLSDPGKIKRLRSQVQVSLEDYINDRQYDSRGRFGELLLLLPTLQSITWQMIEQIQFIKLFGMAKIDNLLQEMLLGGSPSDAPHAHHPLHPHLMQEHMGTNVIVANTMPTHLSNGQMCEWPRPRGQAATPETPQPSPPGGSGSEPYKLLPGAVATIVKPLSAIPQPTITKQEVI
Briefly: protein-binding microarray; COS-7 nuclear extract on double-stranded Agilent 4x180k PBM; binding buffer, salt, pH and temperature not given in the material; high values mean tight binding. The following applies: chain copies: 2; label: 3' end of strand 1 on the slide; dsDNA, one strand shown. The method in brief: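 COS-7 cells were transiently transfected by CaPO4 with an expression vector for a human HNF4α isoform, and nuclear extracts were prepared from them. The extracts were applied to a custom Agilent SurePrint G3 4x180k array of double-stranded ~60-nt oligonucleotides, with ~44,000 test sequences spotted in quadruplicate. An Agilent G2565CA scanner imaged bound HNF4α at 2-µm resolution. Binding signal is the background-corrected, normalized gProcessedSignal from Agilent software.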
Regarding “TTAAGATTTGACCCTTGGCCAGGTGCAGTGGCCTAGGGAGATTAGAGTATCGGTCGA”, the binding signal was 5.41 log2 normalized intensity. The figure for “TATTTACATACCTTAGGCTGTGCATATTGGGCCTAGGGAGATTAGAGTATCGGTCGA” is 0.994 log2 normalized intensity. For the sequence “TTAGCTTCCTCCCTTGGAATGTGACCTTAGGCCTAGGGAGATTAGAGTATCGGTCGA”, the binding signal was determined as 5.27 log2 normalized intensity. The figure for “TCGAATGGTATGCTAGAGTACTTGGACTTTGCCTAGGGAGATTAGAGTATCGGTCGA” is 7.5 log2 normalized intensity; for “AGAGCGATCAAAGGTCACAGAGACCACAGGGCCTAGGGAGATTAGAGTATCGGTCGA” it is 5.89 log2 normalized intensity; for “TGACCTTTGCCTCATTCTTATTGCCTCATGGCCTAGGGAGATTAGAGTATCGGTCGA” it is 4.2 log2 normalized intensity. With “CCTCCTGCTTAGCGGCCTTCCCCTTTTTCTGCCTAGGGAGATTAGAGTATCGGTCGA”, the binding signal amounted to 1.99 log2 normalized intensity.

For “GTGTTGACCTCTGGACCTCATCTTCCTCCCGCCTAGGGAGATTAGAGTATCGGTCGA”, the binding signal was found to be 5.2 log2 normalized intensity. With “ATCTCCCAGTTCTTTTGACCTTTGCCTCATGCCTAGGGAGATTAGAGTATCGGTCGA” the figure was 8.61 log2 normalized intensity. With “ATGACCTCTTTTAGTAACTGACTTTAACTTGCCTAGGGAGATTAGAGTATCGGTCGA” the figure was 1.03 log2 normalized intensity. With “ATTCACATCTCCAGTTCCAAAGTCCAGGTGGCCTAGGGAGATTAGAGTATCGGTCGA” the figure was 6.55 log2 normalized intensity; with “AGCAGATGGCCAGCCTTTGGACTTTGAACTGCCTAGGGAGATTAGAGTATCGGTCGA”, 11.2 log2 normalized intensity. As to “TCCGCTTGCCTGAGGGTCATGACTAAAGCAGCCTAGGGAGATTAGAGTATCGGTCGA”, the binding signal turned out to be 1.13 log2 normalized intensity. In the case of “TAGAAGCAGTGGGACAAAGGTCACAGGAAAGCCTAGGGAGATTAGAGTATCGGTCGA”, the binding signal worked out at 5.05 log2 normalized intensity. The figure for “GAATTTTGGACAAGGTAACCCCCAACATTCGCCTAGGGAGATTAGAGTATCGGTCGA” is 3.79 log2 normalized intensity; for “TGAGACTTTGGACTTTTGAACTAAGGCTGGGCCTAGGGAGATTAGAGTATCGGTCGA” it is 5.5 log2 normalized intensity; for “TCACCTACTGACCTTTCTCCCTTTTCACAGGCCTAGGGAGATTAGAGTATCGGTCGA” it is 3.5 log2 normalized intensity.

Regarding “CTGCTTCGGCCTTTGACCTCGTGATAACGAGCCTAGGGAGATTAGAGTATCGGTCGA”, the binding signal was 5.83 log2 normalized intensity. Turning to “CAAAGCATAGCAAGAGTGACCTTTGCTCCAGCCTAGGGAGATTAGAGTATCGGTCGA”, the binding signal was 9 log2 normalized intensity.

Take “AGGGTCTTTGCAACTGTGTGTGGCCTGCACGCCTAGGGAGATTAGAGTATCGGTCGA”: the binding signal stood at 1.53 log2 normalized intensity. Regarding “AACACTATCTTCTTTCAGTGTTGACCTTTGGCCTAGGGAGATTAGAGTATCGGTCGA”, the binding signal was 7.46 log2 normalized intensity. With “TTACCGGTGTGACTTTGGTTGGATTTCTTGGCCTAGGGAGATTAGAGTATCGGTCGA” the figure was 1.56 log2 normalized intensity; with “TGGTGCCCTCTGAGTGTTTGACCTTTCACCGCCTAGGGAGATTAGAGTATCGGTCGA”, 8.17 log2 normalized intensity. For “GTTTTACAAACACAATGGAAGGCTGTATGTGCCTAGGGAGATTAGAGTATCGGTCGA”, the binding signal came to 0.119 log2 normalized intensity.

“TTACTCATGTGGTCCTAAGACTAACCTTTGGCCTAGGGAGATTAGAGTATCGGTCGA”: the binding signal is 4.06 log2 normalized intensity.

For the sequence “TCTGGTGCCAAGGAGCCTCTGCAACCTTTGGCCTAGGGAGATTAGAGTATCGGTCGA”, the binding signal turned out to be 3.43 log2 normalized intensity. As to “AGTGGACTTTGACCTTGTTTTCAATGACTAGCCTAGGGAGATTAGAGTATCGGTCGA”, the binding signal turned out to be 7.8 log2 normalized intensity. Consider “CAAAAATGATACCCCAGAGTACAGCACTTTGCCTAGGGAGATTAGAGTATCGGTCGA”, for which the binding signal turned out to be 1.2 log2 normalized intensity. The figure for “CTGCCCAGACCTTATCTTGCATTTCTTCAGGCCTAGGGAGATTAGAGTATCGGTCGA” is 0.246 log2 normalized intensity; for “TGGGAGCAAAGGTCAAGAGTTTTAAAGTATGCCTAGGGAGATTAGAGTATCGGTCGA” it is 5.47 log2 normalized intensity; for “CTCTGGCCAGAGAGATGTCAGCCCAAGATAGCCTAGGGAGATTAGAGTATCGGTCGA” it is 3.25 log2 normalized intensity. Take “ACTAAAGGTTAAACATGTACTCTGTACTCCGCCTAGGGAGATTAGAGTATCGGTCGA”: the binding signal came out at 3.43 log2 normalized intensity. Regarding “CCCCGCCCGCAGCCCAGTCTTGGCCCCACCGCCTAGGGAGATTAGAGTATCGGTCGA”, the binding signal is 6.38 log2 normalized intensity. In the case of “CTTGACCTTTGATCCAGGCTCAGTGGGCGTGCCTAGGGAGATTAGAGTATCGGTCGA”, the binding signal was determined as 5.72 log2 normalized intensity.

Consider “TATTTAGACTCAGCATGTCTTCTGACCTTTGCCTAGGGAGATTAGAGTATCGGTCGA”, for which the binding signal came to 7.33 log2 normalized intensity.

Take “AACTACAGTTGACCTTTGAACACCACAAGTGCCTAGGGAGATTAGAGTATCGGTCGA”: the binding signal is 8.13 log2 normalized intensity. The figure for “ACCCCACTTTGGTTCACCGCTCACTGCTCCGCCTAGGGAGATTAGAGTATCGGTCGA” is -0.611 log2 normalized intensity; for “AGTTTGGTGGACTTTGGCCGTGAAGCCGTCGCCTAGGGAGATTAGAGTATCGGTCGA” it is 6.75 log2 normalized intensity.

“AATTGACCTTTGATCACTCATGGGCAAGATGCCTAGGGAGATTAGAGTATCGGTCGA”: the binding signal stood at 6.41 log2 normalized intensity. With “ATAAATAAAGCCCTGGGGTAATAAAAGTGTGCCTAGGGAGATTAGAGTATCGGTCGA” the figure was -0.134 log2 normalized intensity; with “GTGTGGGACTTTGGTCTGCTGAGTCTCATGGCCTAGGGAGATTAGAGTATCGGTCGA”, 2.52 log2 normalized intensity. The figure for “TGCGTGTTATCTATGGAACATGGACTTTGAGCCTAGGGAGATTAGAGTATCGGTCGA” is 9.28 log2 normalized intensity.
